# According to PubChem BioAssay AID651871 (Sanford-Burnham Center for Chemical Genomics, 2012):
# Where “and” joins values, the source holds several entries; their conditions need not be identical. Equal values may be shown once.
# Test system: H9c2
# Assay: protection of cardiomyocytes from stress damage, SAR follow-up, cell-based, panel, H9c2 and HL-1, ATP luminescence, set 2 (AID 651871);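 also: cells exposed to stressor for 2 h before ATP readout; reference of the scale not given here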
# Details: H9c2/HL-1 cardiomyocytes, 2-deoxyglucose stress, with 2-deoxyglucose, run 4, at 79 µM (top of the series)
row,Compound,activity (protection/inhibition)
1,COc1ccc2nc(-c3cc(OC)c(OC)c(OC)c3)cc(C(=O)NCC(=O)Nc3ccc(C(C)=O)cc3)c2c1,80.7%
2,CCOC(=O)c1cccc(NC(=O)CNC(=O)c2cc(-c3cc(OC)c(OC)c(OC)c3)nc3ccccc23)c1,87.2%
3,COc1ccc2c(c1OC)C(=O)N1c3ccccc3C(=O)N(Cc3cccc(Cl)c3Cl)C21 (stereo not drawn),57.7% and -8.42%
